Reference: the supplement of paper PMC11732987, “Enantioselective OTUD7B fragment discovery through chemoproteomics screening and high-throughput optimisation” (Communications Chemistry, 2025)

How the values were obtained:
Test in all cases: log2 ratio of Biotin-Ahx-Ub-VS probe labelling (fragment/DMSO); higher = less target engagement (more negative = stronger competition), active = hit call of the paper (q ≤ 0.05, log2 ratio ≤ -1)
Details in all cases: compound concentration: 200 uM; treatment time: 3 h
USP34 = USP34 (UniProt Q70CQ2)
USP34, sequence (Q70CQ2 whole entry, the tested form may be a part): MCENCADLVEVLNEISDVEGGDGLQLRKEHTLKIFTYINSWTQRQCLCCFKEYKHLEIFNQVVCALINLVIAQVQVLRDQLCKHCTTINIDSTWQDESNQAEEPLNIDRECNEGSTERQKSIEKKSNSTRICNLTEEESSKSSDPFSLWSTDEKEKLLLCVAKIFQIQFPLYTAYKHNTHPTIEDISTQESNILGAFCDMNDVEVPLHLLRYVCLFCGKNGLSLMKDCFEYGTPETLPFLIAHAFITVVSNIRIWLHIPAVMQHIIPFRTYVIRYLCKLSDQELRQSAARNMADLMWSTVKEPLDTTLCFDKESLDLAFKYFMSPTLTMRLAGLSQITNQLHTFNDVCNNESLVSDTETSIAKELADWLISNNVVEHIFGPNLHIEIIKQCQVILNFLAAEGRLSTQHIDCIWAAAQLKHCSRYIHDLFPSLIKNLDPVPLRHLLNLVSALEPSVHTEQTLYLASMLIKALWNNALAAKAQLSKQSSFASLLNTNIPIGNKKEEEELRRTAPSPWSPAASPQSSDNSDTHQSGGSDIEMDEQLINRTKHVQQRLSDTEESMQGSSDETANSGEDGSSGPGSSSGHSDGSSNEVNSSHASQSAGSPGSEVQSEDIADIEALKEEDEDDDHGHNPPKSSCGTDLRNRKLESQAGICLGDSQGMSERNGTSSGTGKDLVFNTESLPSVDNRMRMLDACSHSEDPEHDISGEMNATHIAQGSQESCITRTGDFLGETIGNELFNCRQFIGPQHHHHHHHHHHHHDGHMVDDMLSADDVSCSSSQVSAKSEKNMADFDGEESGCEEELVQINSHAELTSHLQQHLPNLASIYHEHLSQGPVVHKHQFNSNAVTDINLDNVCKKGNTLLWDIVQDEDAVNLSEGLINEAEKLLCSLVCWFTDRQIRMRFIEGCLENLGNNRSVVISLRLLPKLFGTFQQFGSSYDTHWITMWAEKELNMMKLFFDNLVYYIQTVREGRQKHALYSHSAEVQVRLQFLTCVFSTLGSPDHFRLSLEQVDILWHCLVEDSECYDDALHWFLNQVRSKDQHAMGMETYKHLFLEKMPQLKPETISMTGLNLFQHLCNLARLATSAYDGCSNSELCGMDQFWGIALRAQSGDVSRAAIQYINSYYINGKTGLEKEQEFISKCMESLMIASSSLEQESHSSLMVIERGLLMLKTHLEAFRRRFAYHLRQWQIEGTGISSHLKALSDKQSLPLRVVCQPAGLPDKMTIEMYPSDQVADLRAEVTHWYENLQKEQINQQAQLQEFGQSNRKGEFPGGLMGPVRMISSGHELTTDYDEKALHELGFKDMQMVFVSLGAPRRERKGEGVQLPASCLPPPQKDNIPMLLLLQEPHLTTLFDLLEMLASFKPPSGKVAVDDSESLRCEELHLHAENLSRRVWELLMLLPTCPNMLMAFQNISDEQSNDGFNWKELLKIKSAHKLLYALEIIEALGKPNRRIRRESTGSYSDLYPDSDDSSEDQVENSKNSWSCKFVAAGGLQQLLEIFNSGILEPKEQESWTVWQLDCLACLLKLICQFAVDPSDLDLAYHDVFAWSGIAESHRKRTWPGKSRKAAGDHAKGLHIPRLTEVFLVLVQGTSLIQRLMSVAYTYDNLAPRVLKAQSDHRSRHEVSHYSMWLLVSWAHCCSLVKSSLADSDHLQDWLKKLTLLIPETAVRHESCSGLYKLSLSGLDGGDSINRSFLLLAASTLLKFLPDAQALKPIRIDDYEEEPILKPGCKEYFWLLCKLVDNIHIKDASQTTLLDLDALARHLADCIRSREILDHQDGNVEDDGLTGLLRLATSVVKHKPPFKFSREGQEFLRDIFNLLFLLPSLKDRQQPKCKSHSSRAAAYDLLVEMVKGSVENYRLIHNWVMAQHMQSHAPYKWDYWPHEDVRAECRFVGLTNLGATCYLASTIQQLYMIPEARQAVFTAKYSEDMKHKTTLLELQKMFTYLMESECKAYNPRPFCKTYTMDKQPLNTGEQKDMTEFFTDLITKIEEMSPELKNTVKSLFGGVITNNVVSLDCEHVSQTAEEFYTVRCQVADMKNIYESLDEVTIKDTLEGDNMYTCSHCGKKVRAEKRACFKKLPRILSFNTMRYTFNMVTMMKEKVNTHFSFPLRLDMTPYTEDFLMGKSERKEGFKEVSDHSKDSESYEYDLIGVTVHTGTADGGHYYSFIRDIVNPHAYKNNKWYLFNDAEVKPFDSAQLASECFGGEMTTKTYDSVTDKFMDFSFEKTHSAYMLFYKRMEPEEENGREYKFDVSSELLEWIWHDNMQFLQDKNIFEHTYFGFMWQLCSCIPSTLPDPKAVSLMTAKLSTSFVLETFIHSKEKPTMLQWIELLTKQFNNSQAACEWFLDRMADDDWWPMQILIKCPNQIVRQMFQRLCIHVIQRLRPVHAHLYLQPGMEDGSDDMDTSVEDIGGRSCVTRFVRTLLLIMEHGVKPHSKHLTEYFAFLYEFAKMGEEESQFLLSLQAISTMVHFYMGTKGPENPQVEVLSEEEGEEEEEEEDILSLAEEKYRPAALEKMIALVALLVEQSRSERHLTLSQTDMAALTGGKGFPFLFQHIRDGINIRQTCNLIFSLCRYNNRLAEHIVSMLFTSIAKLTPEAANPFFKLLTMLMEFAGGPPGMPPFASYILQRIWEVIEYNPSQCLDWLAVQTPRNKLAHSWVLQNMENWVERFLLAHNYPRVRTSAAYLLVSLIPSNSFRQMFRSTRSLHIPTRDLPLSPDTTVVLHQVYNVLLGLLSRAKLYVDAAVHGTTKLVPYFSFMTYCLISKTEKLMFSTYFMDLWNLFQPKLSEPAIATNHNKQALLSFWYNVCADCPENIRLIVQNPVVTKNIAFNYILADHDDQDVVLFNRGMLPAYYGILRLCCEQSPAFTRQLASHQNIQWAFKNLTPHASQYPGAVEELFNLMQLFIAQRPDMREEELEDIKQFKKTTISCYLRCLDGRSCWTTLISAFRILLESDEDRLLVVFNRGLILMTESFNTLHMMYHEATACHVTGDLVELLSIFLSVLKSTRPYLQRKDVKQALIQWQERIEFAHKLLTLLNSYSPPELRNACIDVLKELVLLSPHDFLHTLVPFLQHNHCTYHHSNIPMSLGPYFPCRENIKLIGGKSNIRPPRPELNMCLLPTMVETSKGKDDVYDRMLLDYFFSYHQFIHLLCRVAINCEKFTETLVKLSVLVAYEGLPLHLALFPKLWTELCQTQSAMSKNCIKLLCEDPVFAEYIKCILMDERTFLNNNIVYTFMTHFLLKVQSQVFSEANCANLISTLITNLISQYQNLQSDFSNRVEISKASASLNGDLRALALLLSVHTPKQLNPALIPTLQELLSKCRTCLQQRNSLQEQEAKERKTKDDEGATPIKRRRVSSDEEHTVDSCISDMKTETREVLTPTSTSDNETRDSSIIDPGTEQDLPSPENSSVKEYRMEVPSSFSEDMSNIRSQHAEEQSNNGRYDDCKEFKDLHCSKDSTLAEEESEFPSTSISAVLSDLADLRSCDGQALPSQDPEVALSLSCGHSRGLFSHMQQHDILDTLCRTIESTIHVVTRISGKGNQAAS
Outline: (§1)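 HEK293T lysate, 495 µg per sample in Tris/CHAPS/IGEPAL buffer with protease inhibitors, was treated in triplicate with fragment at 200 µM or vehicle for 3 h and then with Biotin-Ahx-Ub-VS at 0.5 µM final for 1 h. Labelled DUBs were NeutrAvidin-enriched, digested with LysC and trypsin, and run by diaPASEF LC-MS/MS. Spectronaut label-free quantities were global-median-normalised, and values are average log2 fragment/vehicle ratios by unpaired t-test on proteins with ≥2 unique peptides.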

USP36 = target: T1, USP36 (UniProt Q9P275)
T1 sequence (whole entry): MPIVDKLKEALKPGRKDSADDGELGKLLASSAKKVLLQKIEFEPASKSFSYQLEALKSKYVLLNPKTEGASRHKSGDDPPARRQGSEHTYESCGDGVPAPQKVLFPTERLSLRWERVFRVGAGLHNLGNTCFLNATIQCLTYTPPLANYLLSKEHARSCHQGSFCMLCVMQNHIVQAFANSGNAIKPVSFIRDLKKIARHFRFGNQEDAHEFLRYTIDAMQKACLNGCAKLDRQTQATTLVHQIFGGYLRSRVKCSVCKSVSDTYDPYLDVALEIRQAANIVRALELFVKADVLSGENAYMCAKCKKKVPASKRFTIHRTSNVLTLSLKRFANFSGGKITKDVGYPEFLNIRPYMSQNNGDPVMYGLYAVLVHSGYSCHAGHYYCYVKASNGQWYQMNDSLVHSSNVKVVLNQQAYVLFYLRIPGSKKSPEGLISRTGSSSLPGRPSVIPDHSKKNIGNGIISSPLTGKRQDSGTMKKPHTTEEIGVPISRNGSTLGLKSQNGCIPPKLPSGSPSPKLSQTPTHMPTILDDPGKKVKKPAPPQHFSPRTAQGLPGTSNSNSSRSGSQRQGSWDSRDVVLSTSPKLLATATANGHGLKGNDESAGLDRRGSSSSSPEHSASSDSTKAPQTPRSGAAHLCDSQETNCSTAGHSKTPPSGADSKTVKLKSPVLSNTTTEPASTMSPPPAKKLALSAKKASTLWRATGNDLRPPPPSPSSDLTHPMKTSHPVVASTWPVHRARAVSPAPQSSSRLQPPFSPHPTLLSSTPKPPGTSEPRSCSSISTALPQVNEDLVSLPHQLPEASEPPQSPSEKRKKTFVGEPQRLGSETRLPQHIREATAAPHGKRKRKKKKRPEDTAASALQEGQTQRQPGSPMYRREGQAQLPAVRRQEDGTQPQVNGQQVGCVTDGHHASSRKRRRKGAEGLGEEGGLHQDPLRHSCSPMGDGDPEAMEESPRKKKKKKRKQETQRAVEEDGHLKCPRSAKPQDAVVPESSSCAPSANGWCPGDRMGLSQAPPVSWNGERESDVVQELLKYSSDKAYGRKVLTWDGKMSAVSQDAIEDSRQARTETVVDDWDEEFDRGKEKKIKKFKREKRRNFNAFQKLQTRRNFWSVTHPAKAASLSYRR
Outline: as §1

USP38 = target: T2, USP38 (UniProt Q8NB14)
T2 sequence (whole entry): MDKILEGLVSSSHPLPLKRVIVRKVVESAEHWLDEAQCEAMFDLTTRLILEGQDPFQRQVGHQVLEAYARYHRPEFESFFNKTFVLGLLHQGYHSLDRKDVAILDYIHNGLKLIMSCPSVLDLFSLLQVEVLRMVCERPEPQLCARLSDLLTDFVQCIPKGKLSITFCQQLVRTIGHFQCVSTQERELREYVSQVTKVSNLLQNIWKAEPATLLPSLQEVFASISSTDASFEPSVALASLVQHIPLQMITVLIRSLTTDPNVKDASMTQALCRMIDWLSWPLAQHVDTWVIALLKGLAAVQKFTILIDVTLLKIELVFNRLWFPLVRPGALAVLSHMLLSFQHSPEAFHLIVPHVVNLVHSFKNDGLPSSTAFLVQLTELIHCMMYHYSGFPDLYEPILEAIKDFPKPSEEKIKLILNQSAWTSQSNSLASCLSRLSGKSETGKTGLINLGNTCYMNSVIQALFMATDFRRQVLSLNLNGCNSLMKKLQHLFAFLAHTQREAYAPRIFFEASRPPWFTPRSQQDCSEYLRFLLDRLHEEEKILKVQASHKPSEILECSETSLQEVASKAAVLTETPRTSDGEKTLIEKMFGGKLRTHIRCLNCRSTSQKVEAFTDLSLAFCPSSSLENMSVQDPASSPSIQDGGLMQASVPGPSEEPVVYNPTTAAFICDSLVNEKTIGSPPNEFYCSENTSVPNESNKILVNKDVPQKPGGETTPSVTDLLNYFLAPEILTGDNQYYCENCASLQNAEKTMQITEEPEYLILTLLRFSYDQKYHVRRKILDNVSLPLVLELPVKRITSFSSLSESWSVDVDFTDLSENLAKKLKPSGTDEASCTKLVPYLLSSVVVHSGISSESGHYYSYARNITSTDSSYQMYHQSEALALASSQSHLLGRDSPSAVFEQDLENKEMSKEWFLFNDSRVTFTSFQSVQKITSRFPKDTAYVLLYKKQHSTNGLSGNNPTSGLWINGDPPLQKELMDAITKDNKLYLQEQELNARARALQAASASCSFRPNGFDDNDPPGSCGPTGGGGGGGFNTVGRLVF
Outline: as §1

USP39 = target: T3, USP39 (UniProt Q53GS9)
T3 sequence (whole entry): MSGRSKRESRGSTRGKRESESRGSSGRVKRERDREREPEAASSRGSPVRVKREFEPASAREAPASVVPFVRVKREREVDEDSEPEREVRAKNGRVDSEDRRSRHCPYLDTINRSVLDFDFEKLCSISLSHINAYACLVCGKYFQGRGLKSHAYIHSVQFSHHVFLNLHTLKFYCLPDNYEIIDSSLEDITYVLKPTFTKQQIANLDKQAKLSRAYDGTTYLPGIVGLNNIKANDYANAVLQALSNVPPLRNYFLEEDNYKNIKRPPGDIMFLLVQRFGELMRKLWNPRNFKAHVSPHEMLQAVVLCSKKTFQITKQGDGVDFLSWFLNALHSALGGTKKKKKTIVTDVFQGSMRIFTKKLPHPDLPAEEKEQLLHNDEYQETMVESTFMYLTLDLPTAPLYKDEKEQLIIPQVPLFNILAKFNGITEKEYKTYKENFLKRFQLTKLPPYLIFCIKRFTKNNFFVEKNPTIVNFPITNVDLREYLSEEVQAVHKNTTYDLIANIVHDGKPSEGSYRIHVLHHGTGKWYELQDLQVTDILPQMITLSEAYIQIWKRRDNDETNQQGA
Outline: as §1

USP4 = target: T4, USP4 (UniProt Q13107)
T4 sequence (whole entry): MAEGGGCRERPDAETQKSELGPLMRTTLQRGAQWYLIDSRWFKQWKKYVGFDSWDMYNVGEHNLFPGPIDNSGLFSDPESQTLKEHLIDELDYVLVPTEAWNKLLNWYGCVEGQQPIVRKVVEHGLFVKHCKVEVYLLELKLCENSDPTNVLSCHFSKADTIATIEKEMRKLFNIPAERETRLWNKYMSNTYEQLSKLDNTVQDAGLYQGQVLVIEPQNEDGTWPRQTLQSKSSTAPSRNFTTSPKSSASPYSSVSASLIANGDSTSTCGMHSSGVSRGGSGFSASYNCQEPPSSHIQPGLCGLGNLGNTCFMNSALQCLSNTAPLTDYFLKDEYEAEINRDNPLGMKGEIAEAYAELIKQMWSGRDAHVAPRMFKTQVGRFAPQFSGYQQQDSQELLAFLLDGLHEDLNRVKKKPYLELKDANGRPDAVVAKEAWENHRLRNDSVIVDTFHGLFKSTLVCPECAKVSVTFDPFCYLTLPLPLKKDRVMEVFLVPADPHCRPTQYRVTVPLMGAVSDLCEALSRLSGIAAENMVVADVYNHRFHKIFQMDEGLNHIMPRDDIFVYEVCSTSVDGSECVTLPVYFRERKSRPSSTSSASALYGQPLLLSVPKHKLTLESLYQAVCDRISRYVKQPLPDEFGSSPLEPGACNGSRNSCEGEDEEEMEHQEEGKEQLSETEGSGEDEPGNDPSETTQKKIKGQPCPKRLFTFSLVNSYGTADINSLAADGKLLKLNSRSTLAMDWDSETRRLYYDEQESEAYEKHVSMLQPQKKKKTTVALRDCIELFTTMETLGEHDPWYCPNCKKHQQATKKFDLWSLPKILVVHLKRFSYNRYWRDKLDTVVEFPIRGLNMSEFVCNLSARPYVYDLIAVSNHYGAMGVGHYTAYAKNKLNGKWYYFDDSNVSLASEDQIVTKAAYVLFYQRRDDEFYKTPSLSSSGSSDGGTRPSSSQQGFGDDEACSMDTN
Outline: as §1

Measured: log2 ratio of Biotin-Ahx-Ub-VS probe labelling

O=C(CCl)N1CCC(O)(Cc2ccc(F)cc2)C1 (stereo not given)
inactive: USP34 -0.0775 | USP36 0.229 | USP38 0.29 | USP39 0.427 | USP4 -0.138
